Laboratory results: PubChem BioAssay (NCATS)
Inconclusive results are not listed. Activity calls are given as the source filed them. Calls come from the whole dose curve; as a rule, active = well fitted inhibition curve with a large enough effect; inconclusive = small, poorly fitted or top-dose-only effect; inactive = flat fitted curve, though single readings scatter.

Columns and labels:
[1] = test system: PC49; test: qHTS profiling for inhibitors of Plasmodium falciparum proliferation (AID 504749);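 note: 0% = DMSO vehicle and full inhibition = artemisinin control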; details: P. falciparum in erythrocytes, SYBR Green DNA, 72 h; series mostly up to 28.7 µM
Outline: (§1)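 SYBR Green fluorescence of parasite DNA, read after lysis and overnight dark incubation, measured growth over 72 h in erythrocyte culture at 0.3% parasitemia and 2.5% hematocrit. Data normalised to DMSO and 0.29 uM artemisinin, with plate-drift correction.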

[2] = test system: SC27B; test: as above; details: P. falciparum in erythrocytes, SYBR Green DNA, 72 h; series mostly up to 28.7 µM
Outline: as §1

[3] = test system: TAB109; test: as above; details: P. falciparum in erythrocytes, SYBR Green DNA, 72 h; series mostly up to 28.7 µM
Outline: as §1

[4] = test system: TAB113; test: as above; details: P. falciparum in erythrocytes, SYBR Green DNA, 72 h; series mostly up to 28.7 µM
Outline: as §1

[5] = test system: TAB165; test: as above; details: P. falciparum in erythrocytes, SYBR Green DNA, 72 h; series mostly up to 28.7 µM
Outline: as §1

[6] = test system: W2; test: as above; details: P. falciparum in erythrocytes, SYBR Green DNA, 72 h; series mostly up to 28.7 µM
Outline: as §1

[7] = test system: CRL-7250; test: Cytotoxic Profiling of Annotated Libraries Using Quantitative High-Throughput Screening (AID 1296008); details: Five cell lines viability, CellTiter-Glo ATP luminescence, 48-72 h; stronger effect = lower value; for max response: % is set by controls: 0 for no effect and ±100 for the full control effect
Outline: (§2)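 Cytotoxicity was measured as CellTiter-Glo ATP luminescence, read after 10 min at room temperature. Compound treatment of the cells lasted 48 or 72 hr at 37 degrees Celsius in a qHTS format.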

[8] = test system: HEK293; test: as above; details: Five cell lines viability, CellTiter-Glo ATP luminescence, 48-72 h; stronger effect = lower value
Outline: as §2

[9] = test system: HaCat; test: as above; details: Five cell lines viability, CellTiter-Glo ATP luminescence, 48-72 h; stronger effect = lower value
Outline: as §2

[10] = test system: KB-3-1; test: as above; details: Five cell lines viability, CellTiter-Glo ATP luminescence, 48-72 h, stronger effect = lower value
Outline: as §2

[11] = test system: NIH3T3; test: as above; details: Five cell lines viability, CellTiter-Glo ATP luminescence, 48-72 h; stronger effect = lower value
Outline: as §2

[12] = test system: HACAT; test: qHTS assay to identify novel small-molecules to repurpose for Merkel cell carcinoma treatment (AID 1296009); details: MCC and control cell lines, CellTiter-Glo viability, 72 h; at 44.8 µM (top of the series) unless noted
Outline: (§3)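 Cell viability, measured as CellTiter-Glo luminescence, was normalized between DMSO and no-cell wells. The cells had been exposed to 8- or 11-point compound dilutions for 72 hr at 37 degree celsius.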

[13] = test system: MCC-13; test: as above; details: MCC and control cell lines, CellTiter-Glo viability, 72 h; series mostly up to 46 µM
Outline: as §3

[14] = test system: MCC-26; test: as above; details: MCC and control cell lines, CellTiter-Glo viability, 72 h; series mostly up to 46 µM
Outline: as §3

[15] = test system: MKL-1; test: as above; details: MCC and control cell lines, CellTiter-Glo viability, 72 h; series mostly up to 46 µM
Outline: as §3

[16] = test system: MKL-2; test: as above; details: MCC and control cell lines, CellTiter-Glo viability, 72 h; series mostly up to 46 µM
Outline: as §3

[17] = test system: NIH3T3; test: as above; details: MCC and control cell lines, CellTiter-Glo viability, 72 h; at 44.8 µM (top of the series) unless noted
Outline: as §3

[18] = test system: UISO; test: as above; details: MCC and control cell lines, CellTiter-Glo viability, 72 h; series mostly up to 46 µM
Outline: as §3

[19] = test system: WaGa; test: as above; details: MCC and control cell lines, CellTiter-Glo viability, 72 h; series mostly up to 46 µM
Outline: as §3
Note: nearly all actives have a fitted effect of over 60% in size.

CCCCCC(N)=O
inactive: Potency [1] | Potency [2] | Potency [3] | Potency [4] | Potency [5] | Potency [6] | outcome [7] | max response [8] -2.09% | outcome [9] | max response [10] -2.56% | outcome [11] | outcome [12] | outcome [13] | outcome [14] | outcome [15] | outcome [16] | outcome [17] | outcome [18] | outcome [19]

Cc1c(C(=O)NCCO)[n+](=O)c2ccccc2n1[O-]
inactive: Potency [1] | Potency [2] | Potency [3] | Potency [4] | Potency [5] | Potency [6] | outcome [7] | max response [8] 0.33% | outcome [9] | max response [10] -16.8% | outcome [11] | outcome [12] | outcome [13] | outcome [14] | outcome [15] | outcome [16] | outcome [17] | outcome [18] | outcome [19]

CO[C@@]1(NC(=O)C(C(=O)O)c2ccc(O)cc2)C(=O)N2C(C(=O)O)=C(CSc3nnnn3C)CO[C@@H]21 (some centres undefined)
inactive: max response [7] -2.58% | max response [8] 1.05% | outcome [9] | max response [10] 4.1% | max response [11] -2.47% | outcome [12] | outcome [13] | outcome [14] | outcome [15] | outcome [16] | outcome [18] | outcome [19]

CCCCCCCC(=O)OCC(COC(=O)CCCCCCC)OC(=O)CCCCCCC
inactive: Potency [1] | Potency [2] | Potency [3] | Potency [4] | Potency [5] | max response [7] -3.96% | max response [8] 1.52% | outcome [9] | max response [10] -1.81% | max response [11] 4.46% | outcome [12] | outcome [13] | outcome [14] | outcome [15] | outcome [16] | outcome [18] | outcome [19]

CCOC(=O)[C@H](CCc1ccccc1)N[C@@H](C)C(=O)N1CCC[C@H]1C(=O)O
inactive: Potency [1] | Potency [2] | Potency [3] | Potency [4] | Potency [5] | Potency [6] | max response [7] 2.02% | max response [8] -1.68% | outcome [9] | max response [10] 7.19% | outcome [11] | outcome [12] | outcome [13] | outcome [14] | outcome [15] | outcome [16] | outcome [17] | outcome [18] | outcome [19]

C1CCN2C[C@@H]3C[C@@H](CN4CCCC[C@@H]34)[C@H]2C1
inactive: outcome [7] | max response [8] -9.35% | outcome [9] | max response [10] 4.47% | max response [11] 3.41% | outcome [12] | outcome [13] | outcome [14] | outcome [15] | outcome [16] | outcome [18] | outcome [19]

O=C(O)c1ccc[n+]([O-])c1
inactive: Potency [1] | Potency [2] | Potency [3] | Potency [4] | Potency [5] | Potency [6] | outcome [7] | max response [8] -0.144% | outcome [9] | max response [10] -1.65% | outcome [11] | outcome [12] | outcome [13] | outcome [14] | outcome [15] | outcome [16] | outcome [17] | outcome [18] | outcome [19]

OCc1ccc(Cl)cc1Cl
inactive: Potency [1] | Potency [2] | Potency [3] | Potency [4] | Potency [5] | Potency [6] | outcome [7] | max response [8] -6.19% | outcome [9] | max response [10] -1.05% | outcome [11] | outcome [12] | outcome [13] | outcome [14] | outcome [15] | outcome [16] | outcome [17] | outcome [18] | outcome [19]

C[C@@H](c1ncncc1F)C(O)(Cn1cncn1)c1ccc(F)cc1F (some centres undefined)
inactive: max response [7] -4.65% | max response [8] 2.6% | outcome [9] | max response [10] -2.08% | max response [11] -3.08% | outcome [12] | outcome [13] | outcome [14] | outcome [15] | outcome [16] | outcome [18] | outcome [19]

COC(=O)c1ccc(O)cc1
inactive: Potency [1] | Potency [2] | Potency [3] | Potency [4] | Potency [5] | Potency [6] | max response [7] 1% | max response [8] 3.26% | outcome [9] | max response [10] 0.911% | outcome [11] | outcome [12] | outcome [13] | outcome [14] | outcome [15] | outcome [16] | outcome [17] | outcome [18] | outcome [19]

O=c1[nH]c(=O)n([C@H]2C[C@H](O)[C@@H](CO)O2)cc1I
inactive: outcome [7] | max response [8] -0.666% | outcome [9] | max response [10] 5.94% | outcome [11] | outcome [12] | outcome [13] | outcome [14] | outcome [15] | outcome [16] | outcome [17] | outcome [19]

O=C(NCC(O)CO)c1c(I)c(C(=O)NCC(O)CO)c(I)c(N(CCO)C(=O)CO)c1I (centres undefined)
inactive: max response [7] -2.46% | max response [8] -0.64% | outcome [9] | max response [10] 27.3% | max response [11] 2.96% | outcome [12] | outcome [13] | outcome [14] | outcome [15] | outcome [16] | outcome [18] | outcome [19]

Cc1cccc(C(=O)O)c1O
inactive: Potency [1] | Potency [2] | Potency [3] | Potency [4] | Potency [5] | Potency [6] | max response [7] -0.667% | max response [8] -2.23% | outcome [9] | max response [10] 2.2% | outcome [11] | outcome [12] | outcome [13] | outcome [14] | outcome [15] | outcome [16] | outcome [17] | outcome [18] | outcome [19]

NS(=O)(=O)c1ccc(NC(=O)CCC(=O)O)cc1
inactive: Potency [1] | Potency [2] | Potency [3] | Potency [4] | Potency [5] | Potency [6] | max response [7] -4.29% | max response [8] -0.661% | outcome [9] | max response [10] -4.48% | outcome [11] | outcome [12] | outcome [13] | outcome [14] | outcome [15] | outcome [16] | outcome [17] | outcome [18] | outcome [19]
